Source: PubChem BioAssay
In the library only some 8.3% were active in any assay of this set; here they are far more common.
FBPA Giardia inh – inhibitors of Giardia lamblia fructose-1,6-bisphosphate aldolase; actives 0.71% (n = 290,000); Potency, µM (titrated, usually from 59.6 µM), for the others: at the highest dose activity, negative = inhibition, actives largely listed as inhibitors; A8B2U2; AID 2451; purified Giardia FBPA; also: potency is read from the fitted curve at half-maximal effect; nearly all actives have a fitted effect of over 55% in size
Target sequence (A8B2U2 whole entry, looked up): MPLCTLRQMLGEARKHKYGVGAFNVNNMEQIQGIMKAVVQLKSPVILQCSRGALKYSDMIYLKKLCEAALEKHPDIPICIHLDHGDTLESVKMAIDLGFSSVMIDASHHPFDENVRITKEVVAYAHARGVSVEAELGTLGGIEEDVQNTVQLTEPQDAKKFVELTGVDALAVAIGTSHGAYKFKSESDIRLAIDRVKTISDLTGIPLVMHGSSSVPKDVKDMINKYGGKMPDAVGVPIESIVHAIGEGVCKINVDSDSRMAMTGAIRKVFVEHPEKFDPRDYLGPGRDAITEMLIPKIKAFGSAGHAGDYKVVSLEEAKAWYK
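Giardia FBPA (40 nM reagent) was preincubated 10 min at RT with compound (up to 57.5 uM final), then substrate plus GAPDH/TPI/NAD/arsenate coupling system with diaphorase/resazurin was added; resorufin fluorescence (525/598 nm) was read after 20 min.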
LASV entry inh – inhibitors of Lassa virus binding or cell entry | Lassa virus pseudotype entry inhibition, cell reporter | Potency, µM (series often up to 37.9 µM), for the others: at the top dose activity change, negative = inhibition, most hits filed as inhibitors | actives 1.2% (n = 300,000) | AID 540256; calls by dose curve; tested in HEK293 cells; also: potency is read from the fitted curve at half-maximal effect; nearly all actives have a fitted effect of over 50% in size
HCMV inh – inhibitors of human cytomegalovirus | HFF cells, HCMV-luciferase reporter, 72 h; hits give low values | activity change, negative = inhibition, % at 57.5 µM | actives 4.5% (n = 410,000) | AID 1259415; in the data active = activity change below about -60%; inconclusive = no clear call, values can overlap the other calls; inactive = above about -39%
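After 16 h attachment at 37C, HFF cells received test compound and HCMV-luciferase (1 PFU/cell); reporter luminescence read 72 h later, data normalized against buffer-only and known inhibitor Salinomycin.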
FMDV inh – antivirals against foot and mouth disease virus; FMDV antiviral cell-based qHTS; Potency, µM (titrated, usually from 57.9 µM), for inactives: at the highest dose activity change, negative = inhibition, most hits filed as inhibitors; actives 1.2% (n = 410,000); calls by dose curve; tested in HEK293T cells; also: read-out not given here; potency is read from the fitted curve at half-maximal effect; nearly all actives have a fitted effect of over 45% in size
HCV inh – inhibitors of hepatitis C virus infection; Potency, µM (doses to about 41.8 µM), for the others: at the highest dose activity change, negative = inhibition, hits mostly inhibitors; Huh7.5.1 HCVcc-Cre infection, luciferase reporter, 44 h; actives 3.4% (n = 340,000); also: potency is read from the fitted curve at half-maximal effect
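Compounds are dispensed onto cells plated 4 h earlier at 1,000 per well, with HCVcc-Cre virus (about 0.5 moi) added next. Following 44 h of culture, luminescent signal is measured for 15 sec after 15 min with substrate at room temperature.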
MARV entry inh – inhibitors of Marburg virus binding or cell entry; Marburg virus pseudotyped entry inhibition, cell reporter; Potency, µM (top dose mostly 37.8 µM), inactives show at the highest dose activity change, negative = inhibition, usual class: inhibitors; actives 1.8% (n = 300,000); calls by dose curve; tested in HEK293 cells; also: potency is read from the fitted curve at half-maximal effect
Numbers without * were called inactive; ? = inconclusive; / = not tested or not shown; + = active, no number; [ ] = dose if it differs, or a comment. Unless noted, calls follow the shape of the dose curve; as a rule, active = well fitted curve in the direction sought with a large enough effect; inconclusive = small, poorly fitted or top-dose-only effect, or another doubt; inactive = no such curve, though single readings can be large; an effect the other way counts as inactive or inconclusive. % is scaled to controls: 0 for no effect and ±100 for the full control effect.

SMILES | FBPA Giardia inh | LASV entry inh | HCMV inh | FMDV inh | HCV inh | MARV entry inh
CCn1c(C)cc(C)c(C#N)c1=O | 1% | 11%[46.1 µM] | 5 | -21% | 0% | ?
COc1ccc(CNC(=O)CN(c2ccc(OC)cc2)S(=O)(=O)c2c(C)[nH]c(=O)[nH]c2=O)cc1 | -5% | 29%[46.1 µM] | -19 | -12% | 20% | 7%[46.1 µM]
O=C(N/N=C/c1c(O)ccc2ccccc12)C(=O)N1CCCC1 | / | / | -75* | -12% | / | /
COc1ccc(-c2cc(=O)oc3cc(OC(=O)C4CCCCC4)c(Cl)cc23)cc1 | 1% | 4% | -91* | -23% | -3% | -12%
CCN(CC)C(=O)CSc1nc(C)cc(C)c1C#N | -8% | 8%[46.1 µM] | -15 | -14% | 5% | 1%[46.1 µM]
Cn1nnnc1Sc1ncnc2scc(-c3cc4ccccc4o3)c12 | / | / | -100* | 18µM* | / | /
Cc1ccc(NC(=O)O/N=C/c2c(C)nn(C(C)(C)C)c2C)cc1Cl | -9% | ? | -86* | 0.013µM* | -10% | ?
O=C(c1cc(-c2cccc(Cl)c2)nc2ccccc12)N1CCN(c2ccccn2)CC1 | -1% | -1% | -3 | -29% | ? | ?
COc1ccc(Cn2c(CCC(=O)NCc3ccc(Cl)cc3)nc3cccnc32)cc1 | / | 5%[46.1 µM] | 11 | 3% | / | 6%[46.1 µM]
CCOc1ccc2[nH]c(=O)c(CN(Cc3ccco3)C(CC)c3nnnn3Cc3ccccc3)cc2c1 (centres undefined) | -17% | ? | ? | ? | ? | ?
COc1ccc2c3c(c(=O)oc2c1)[C@H]1O[C@](c2ccsc2)(Cc2cc(C#N)ccc21)O3 | / | / | / | / | / | -14%[14.2 µM]
O=C(NNC1=Nc2cccc3cccc1c23)c1ccc(Br)cc1 | 7% | -16%[46.1 µM] | -62* | 0% | ? | ?
COc1ccc(-n2ncc(C(=O)N3CCN(c4ncccn4)CC3)c2C2CCN(C(=O)OC(C)(C)C)CC2)cc1 | / | -25%[46.1 µM] | 0 | 14% | / | /
CCOC(=O)c1ccccc1NC(=O)CCc1c(C)nc2ncnn2c1C | / | 28%[46.1 µM] | 12 | -15% | / | 8%[46.1 µM]
COc1ccccc1C(=O)OCc1c(F)cccc1Cl | 6% | 0% | 3 | 55% | 5% | 16%
CO[C@@H](CCOCc1ccccc1)C[C@H]1O[C@H](C(=O)OC(C)C)C=C[C@@H]1C | -6% | / | / | / | / | /
Cc1ccc(C2CC(=O)Oc3cc(C)c(Cl)c(C)c32)cc1 (centres undefined) | -1%[89.2 µM] | / | / | / | / | /
COC(=O)CC=C1c2ccc(OC)cc2[C@@H](OC)[C@@H]1C | / | ? | / | / | / | 4%[14.2 µM]
Cc1nc(Nc2ccccc2)sc1-c1ccccc1 | -16% | ? | 86 | 0% | ? | ?
COC(=O)c1cccc(N2C(=O)C[C@](Sc3ccc(OC)cc3)(C(=O)N(C)C)[C@H]2c2ccc(OC)cc2)c1 | / | / | -23 | / | / | /
COc1ccc(C(=O)NNc2ncnc3c2cnn3-c2cccc(Cl)c2)cc1OC | / | ? | -86* | 0% | / | /
Cn1c(CSCc2ccc(F)cc2)nnc1SCC(=O)N1CCN(c2ccccc2)CC1 | 4% | ? | -69* | ? | ? | ?
CC1CC(C)(C)N(C(=O)CSc2ccc(-c3ccc(F)cc3)nn2)c2ccccc21 (centres undefined) | -8% | -14% | -87* | / | -3% | ?
CCCCn1c(N)c(N(CC(C)C)C(=O)C2CC(=O)N(c3ccc(C)cc3)C2)c(=O)[nH]c1=O (centres undefined) | / | 1% | -89* | -17% | 3% | -10%[46.1 µM]
Cc1onc(-c2ccccc2)c1C(=O)N/N=C/c1ccc([N+](=O)[O-])s1 | -18% | ? | -28 | ? | ? | ?
SMILES | FBPA Giardia inh | LASV entry inh | HCMV inh | FMDV inh | HCV inh | MARV entry inh
C=CS(=O)(=O)N(Cc1ccc(Cl)c(Cl)c1)C[C@@H](O)CO | / | ? | / | -8% | 14µM* | /
COc1ccccc1-c1ccc([C@@H]2C[C@H]3[C@H](CON3C)CN2CC2CCCCC2)cc1 | / | / | -16 | / | / | /
CC1CC(CC(=O)NNc2nc(-c3ccccc3)cs2)C(=O)O1 (centres undefined) | 5% | / | 19 | 0% | -7% | /
Clc1ccc(CN2CCC(c3ccccc3)CC2)cc1 | 0% | / | -103* | -21% | -3% | /
CCN(CC)CCn1c2c(c(SCC(=O)Nc3ccc(C(C)C)cc3)nc1=O)CCCC2 | / | 1% | -9 | -7% | 14µM* | -7%
CCCn1c(CC)nc([N+](=O)[O-])c1Sc1ccc(F)cc1 | -5% | -2% | -40 | 18µM* | -27% | -2%
COCc1c(C(=O)Nc2ccc3nc(N4CCOCC4)sc3c2)oc2ccccc12 | / | ? | -12 | 25µM* | ? | ?
Cn1c(-c2ccccc2)cnc1NCc1ccc(F)cc1 | 17% | / | 141 | 23% | -3% | /
CCC(C)Sc1ccc(-c2nc3ccccn3c2NCc2ccccc2)cc1OC (centres undefined) | / | / | / | 40µM* | ? | /
Cc1ccc(-c2nnn(CC(=O)N(CC(=O)NC3CCCC3)c3cnc4ccccc4c3)n2)o1 | -2% | -6% | -103* | -4% | 1% | -4%
Cc1ccc(N(CCCCN2C(=O)c3ccccc3C2=O)C(=O)c2cccs2)cc1 | 0% | ? | -83* | -29% | -2% | ?
CCOc1ccccc1CN1CCc2nc(N3CCN(c4ccccc4F)CC3)ncc2C1 | / | -18%[46.1 µM] | -64* | 28µM* | / | /
O=C1C(C=Nc2ccc(F)cc2)=C(O)c2ccccc21 | 0% | ? | 13 | -52% | 3% | 9%[46.1 µM]
COc1ccc2ccccc2c1/C=N/NC(=O)c1cccc(Br)c1 | 1% | -11% | -67* | 0% | ? | 0%
Cc1ccc(OCC(=O)Nc2ccccc2C(=O)OCc2cc(=O)n3c(C)csc3n2)cc1 | / | 29%[46.1 µM] | -12 | -26% | / | /
COc1ccc(O)cc1 | / | / | 14 | -20% | 0.79µM* | /
Cc1oc(-c2cccc(Cl)c2)nc1CSc1nc2ncccc2[nH]1 | / | 28%[46.1 µM] | -19 | -13% | / | /
CC(CCC(=O)O)C1CCC2C3CC[C@@H]4CCCC[C@@]4(C)C3CC[C@@]12C (some centres undefined) | 13% | / | / | -7% | / | /
NCCCCCCNc1nc2c(N)ncnc2n1[C@@H]1O[C@@H]2COP(=O)(O)O[C@H]2[C@H]1O | -1% | / | / | / | / | /
